# Data: PubChem BioAssay (NCATS)
# Values joined by “and” are separate entries in the source; they are usually repeats but may differ in a detail not shown here. Equal entries are not always repeated. Inconclusive results are not listed. Where a call stands in place of a potency, no number is given. Active and inactive are the calls of the source. Unless noted, the call rests on the fitted dose curve.
# Legend:
# [1] = qHTS for Inhibitors of the Functional Ribonucleoprotein Complex (vRNP) of Lassa (LASV) Arenavirus: LASV Primary Screen - GLuc reporter signal (AID 1347082; calls by dose curve; tested in HEK293 reporter line; further: nearly all actives have a fitted effect of over 60% in size); conditions: LASV minigenome vRNP, Gaussia luciferase reporter; series mostly up to 57.5 µM
# [2] = qHTS for Inhibitors of the Functional Ribonucleoprotein Complex (vRNP) of Lassa (LASV) Arenavirus: Viability assay - alamar blue signal for LASV Primary Screen (AID 1347083; calls by dose curve; tested in HEK293 reporter line; further: nearly all actives have a fitted effect of over 80% in size); conditions: cell viability, alamar blue fluorescence (LASV minigenome counter-screen); series mostly up to 57.5 µM
# [3] = qHTS for Inhibitors of the Functional Ribonucleoprotein Complex (vRNP) of Lymphocytic Choriomeningitis Arenaviruses (LCMV): Viability assay - alamar blue signal for LCMV Primary Screen (AID 1347085; calls by dose curve; tested in HEK293 reporter line; further: nearly all actives have a fitted effect of over 80% in size); conditions: alamar blue viability counter-screen, LCMV vRNP screen cells; series mostly up to 57.5 µM
# [4] = target: Nucleoprotein (Lymphocytic choriomeningitis virus (strain Armstrong)) (UniProt P09992); experiment: qHTS for Inhibitors of the Functional Ribonucleoprotein Complex (vRNP) of Lymphocytic Choriomeningitis Arenaviruses (LCMV): LCMV Primary Screen - GLuc reporter signal (AID 1347086); conditions: LCMV minigenome vRNP cell assay, Gaussia luciferase reporter; series mostly up to 57.5 µM; further: nearly all actives have a fitted effect of over 70% in size
# Sequence of Nucleoprotein (Lymphocytic choriomeningitis virus (strain Armstrong)) (P09992 whole entry, looked up): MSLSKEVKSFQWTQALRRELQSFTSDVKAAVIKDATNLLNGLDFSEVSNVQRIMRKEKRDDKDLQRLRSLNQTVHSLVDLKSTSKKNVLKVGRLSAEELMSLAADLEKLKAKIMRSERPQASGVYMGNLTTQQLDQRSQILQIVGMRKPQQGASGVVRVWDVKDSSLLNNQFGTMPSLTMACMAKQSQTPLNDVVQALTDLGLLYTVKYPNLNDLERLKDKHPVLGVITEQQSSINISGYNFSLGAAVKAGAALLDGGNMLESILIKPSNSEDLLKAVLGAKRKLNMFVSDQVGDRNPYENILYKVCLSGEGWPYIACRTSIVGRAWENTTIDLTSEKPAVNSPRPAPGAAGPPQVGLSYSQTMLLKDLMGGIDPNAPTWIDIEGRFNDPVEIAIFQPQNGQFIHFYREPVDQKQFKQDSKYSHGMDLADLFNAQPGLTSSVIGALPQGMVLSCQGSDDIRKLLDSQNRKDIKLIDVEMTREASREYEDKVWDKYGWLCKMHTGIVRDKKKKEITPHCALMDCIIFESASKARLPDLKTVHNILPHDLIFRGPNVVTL
# Potency means the concentration at half of the fitted maximal effect.
Structure (SMILES),Potency [1],Potency [2],Potency [3],Potency [4]
OC[C@H]1O[C@@H](OCCc2ccc(O)cc2)[C@H](O)[C@@H](O)[C@H]1O,inactive,inactive,inactive,inactive
O=c1oc2c(O)c(O)cc3c(=O)oc4c(O)c(O)cc1c4c23,inactive,inactive,inactive,inactive
N[C@H](C(=O)O)c1ccc(O)cc1,inactive,inactive,inactive,inactive
CCOCCn1c(N2CCCN(C)CC2)nc2ccccc21,inactive,inactive,inactive,inactive
CN(C)C(=O)Nc1ccc(Cl)c(Cl)c1,inactive,inactive,inactive,inactive
CC(C)(Oc1ccc(CCNC(=O)c2ccc(Cl)cc2)cc1)C(=O)O,inactive,inactive,inactive,inactive
Cc1cccc(N(C)C(=S)Oc2ccc3c(c2)CCC3)c1,inactive,inactive,inactive,inactive
C#C[C@]1(OC(C)=O)CC[C@H]2[C@@H]3CCC4=C[C@@H](OC(C)=O)CC[C@@H]4[C@H]3CC[C@@]21C,inactive,inactive,inactive,inactive
CC(C(=O)O)c1ccc2c(c1)Cc1cccnc1O2 (stereo not given),inactive,inactive,inactive,inactive
Fc1ccc(C(c2ccc(F)cc2)N2CCN(C/C=C/c3ccccc3)CC2)cc1,inactive,inactive,inactive,inactive
O=S(=O)(c1cccc2cnccc12)N1CCCNCC1,inactive,inactive,inactive,inactive
OCC(CO)N[C@H]1C[C@](O)(CO)[C@@H](O)[C@H](O)[C@H]1O,inactive,inactive,inactive,inactive
Cc1sccc1Br,inactive,inactive,inactive,inactive
CC(C)NC(=O)c1ccc(C=O)cc1,inactive,inactive,inactive,inactive
Cc1ccc2c(Cl)cc(Cl)c(O)c2n1,inactive,inactive,inactive,inactive
COc1cccc(N(C)C(=S)Oc2ccc3c(c2)CCCC3)n1,inactive,inactive,inactive,inactive
Nc1ccc(S(=O)(=O)Nc2cnc3ccccc3n2)cc1,inactive,inactive,inactive,inactive
CC(C)(C)CC(=O)OCC(=O)[C@@]1(O)CC[C@H]2[C@@H]3CCC4=CC(=O)C=C[C@]4(C)[C@H]3[C@@H](O)C[C@@]21C,inactive,inactive,inactive,inactive
NCCc1ccc(O)c(O)c1,inactive,inactive,inactive,inactive
CCN(CC)C(=O)Nc1ccc(OCC(O)CNC(C)(C)C)c(C(C)=O)c1 (stereo not given),inactive,inactive,inactive,inactive

Structure (SMILES),Potency [1],Potency [2],Potency [3],Potency [4]
O=C(CCCCCCCCC#CI)Oc1ccccc1,inactive,inactive,inactive,inactive
C[C@]12CC[C@H]3[C@@H](CCC4=CC(=O)CC[C@@]43C)[C@@H]1CC[C@@H]2C(=O)CO,inactive,inactive,inactive,inactive
CCOc1ccc(NC(C)=O)cc1,inactive,inactive,inactive,inactive
CCOC(=O)[C@H](CCc1ccccc1)N[C@H]1CS[C@H](c2cccs2)CN(CC(=O)O)C1=O,inactive,inactive,inactive,inactive
CN(C)CCCO[C@@H]1[C@H]2OC(C)(C)O[C@H]2O[C@@H]1C(O)CO (stereo not given in full),inactive,inactive,inactive,inactive
COC(=O)C1=C(C)NC(COC(N)=O)=C(C(=O)OC(C)C)C1c1cccc(Cl)c1Cl (stereo not given),inactive,inactive,inactive,inactive
CN1CCOC(c2ccccc2)c2ccccc2C1 (stereo not given),inactive,inactive,inactive,inactive
CCCc1ncc(C(=O)O)s1,inactive,inactive,inactive,inactive
C/C=C(/C(=C/C)c1ccc(OC(C)=O)cc1)c1ccc(OC(C)=O)cc1,inactive,inactive,inactive,inactive
Cl/C(=C\n1cncn1)c1ccc(Cl)cc1Cl,inactive,inactive,inactive,inactive
CCN(CC)C(=O)c1cccc(C)c1,inactive,inactive,inactive,inactive
Fc1ccc(C(c2ccc(F)cc2)N2CCNCC2)cc1,inactive,inactive,inactive,inactive
NS(=O)(=O)c1cc(C(=O)O)c(NCc2ccco2)cc1Cl,inactive,inactive,inactive,inactive
O=C(c1ccc(F)cc1)C1CCN(CCn2c(=O)[nH]c3ccccc3c2=O)CC1,inactive,inactive,inactive,inactive
CCCCCC1Nc2cc(C(F)(F)F)c(S(N)(=O)=O)cc2S(=O)(=O)N1 (stereo not given),inactive,inactive,inactive,inactive
C[N+](C)(C)CCOC(=O)CCC(=O)OCC[N+](C)(C)C,inactive,inactive,inactive,inactive
Cc1ccc(C(=O)Nc2ccc(S(=O)(=O)O)c3cc(S(=O)(=O)O)cc(S(=O)(=O)O)c23)cc1NC(=O)c1cccc(NC(=O)Nc2cccc(C(=O)Nc3cc(C(=O)Nc4ccc(S(=O)(=O)O)c5cc(S(=O)(=O)O)cc(S(=O)(=O)O)c45)ccc3C)c2)c1,inactive,inactive,inactive,inactive
C=CCc1cc(OC)c(O)c(C(=O)NCCO)c1,inactive,inactive,inactive,inactive
N=C(N)c1ccc2cc(OC(=O)c3ccc(N=C(N)N)cc3)ccc2c1,inactive,inactive,inactive,inactive
Cc1[nH]c(C)c(Cl)c(=O)c1Cl,inactive,inactive,inactive,inactive

Structure (SMILES),Potency [1],Potency [2],Potency [3],Potency [4]
CC(=O)c1ccc2c(c1)N(CCCN1CCC(CCO)CC1)c1ccccc1S2,inactive,inactive,inactive,inactive
CC(C)C[C@@H]1[C@H](c2ccccc2)OC(=O)N1CCCN1CCCCCC1,inactive,inactive,inactive,inactive
CN(C)c1ccc(C(=C2C=CC(=[N+](C)C)C=C2)c2ccc(N(C)C)cc2)cc1,1220 nM (active),3850 nM (active),5.62 µM (active) and 3.85 µM (active),1530 nM (active)
C[N+](C)(C)CC[N+]1(C)Cc2c(Cl)c(Cl)c(Cl)c(Cl)c2C1,inactive,inactive,inactive,inactive
CCCCN=C(N)N=C(N)N,inactive,inactive,inactive,inactive
NC(N)=NCCC[C@H](N)C(=O)O,inactive,inactive,inactive,inactive
CC(C)(C)c1ccc(C(=O)CCCCl)cc1,inactive,inactive,inactive,inactive
CC1(C)O[C@@H]2C[C@H]3[C@@H]4C[C@H](F)C5=CC(=O)CC[C@]5(C)[C@H]4[C@@H](O)C[C@]3(C)[C@]2(C(=O)CO)O1,inactive,inactive,inactive,inactive
C[C@H](CCC(=O)O)[C@H]1CC[C@H]2[C@@H]3C(=O)C[C@@H]4CC(=O)CC[C@]4(C)[C@H]3CC(=O)[C@]12C,inactive,inactive,inactive,inactive
CCCCN(CCCC)CCC(O)c1cc2c(Cl)cc(Cl)cc2c2cc(C(F)(F)F)ccc12 (stereo not given),inactive,inactive,inactive,inactive
CN1C[C@H](C(=O)N[C@]2(C)O[C@@]3(O)[C@@H]4CCCN4C(=O)[C@H](Cc4ccccc4)N3C2=O)C[C@@H]2c3cccc4[nH]cc(c34)C[C@H]21,inactive,inactive,inactive,inactive
FC(F)(F)C(Cl)Br (stereo not given),inactive,inactive,inactive,inactive
CCN1C(=O)c2ccccc2C1Nc1ccc(OCCN2CCCCC2)cc1 (stereo not given),inactive,inactive,inactive,inactive
OCC(O)CS (stereo not given),inactive,inactive,inactive,inactive
C[C@@H]1C[C@H]2[C@@H]3CCC4=CC(=O)C=C[C@]4(C)[C@@]3(F)[C@@H](O)C[C@]2(C)[C@H]1C(=O)CO,inactive,inactive,inactive,inactive
C[C@]12CCC(=O)C=C1C=C[C@@H]1[C@@H]2CC[C@@]2(C)[C@H]1CC[C@@]21CCC(=O)O1,inactive,inactive,inactive,inactive
CCN(CC)CCOC(=O)C(c1ccccc1)c1ccccc1,inactive,inactive,inactive,inactive
CCCOC(C(=O)OC1CCN(C)CC1)(c1ccccc1)c1ccccc1,inactive,inactive,inactive,inactive
CC(C)COCC(CN(Cc1ccccc1)c1ccccc1)N1CCCC1 (stereo not given),inactive,inactive,inactive,inactive
CCN(CC)C(=O)N1CCN(C)CC1,inactive,inactive,inactive,inactive
